In the OligoGym collection:

target: JDP2; experiment: pooled miR-30 sensor sort-seq; sequence = guide strand; conditions: shRNA
Also: reference of the scale not given here.

| Sequence | sensor-assay potency score (higher = more potent) |
| --- | --- |
| TTTCCTTCGCTCCTCTTCCTCA | -0.612 |
| TCTTCTTGTTCCGGCATCGGGC | -0.866 |
| TTTATACTGTATCACATCGAGT | -0.987 |
| TATCTGTTCATAACAAACAAAC | -1.71 |
| TAGCTCACTTTTCACGGGCTGG | -0.699 |
| TTAGGAGTTACACACAACGGCC | -1.56 |
| TTTGGTTGCAACTCATGGCTTT | 0.0923 |
| TTTCATTCTGAGTTCCATCCTC | 0.428 |
| TACTGTATCACATCGAGTGATT | -0.618 |
| TATACTGTATCACATCGAGTGA | -0.648 |
| ATAACAAACAAACCATAGCATA | -1.75 |
| TAAACATTCGGTGAGTATGTGC | -0.401 |

target: JMJD1C; experiment: as above; conditions: shRNA

| Sequence | sensor-assay potency score (higher = more potent) |
| --- | --- |
| TTTACATTTATCTTGGAGGTTT | -0.435 |
| TATCTTGTCAACATCTTTCCCA | 0.56 |
| ATTGACAGAACTTATCACCTAT | 0.441 |
| TATCTCTAGAACTCTTCCTTTC | -0.557 |
| TAGTCTTGAAGTCTTCTCCTGA | 0.704 |
| TTCAATTTTAAAACAACTGTTT | -0.691 |
| ATCTATTCTAACTACTCCGTTT | -1.09 |
| TTTATCTCTAGAACTCTTCCTT | 0.72 |
| TTAACTTGTTATCTGTGCCTAC | 0.548 |
